Sampled rows, rich in hits. Any-hit rate of the full collection: about 7.2%.
Tau fil binding = tau filament binding | Potency, µM (titrated, usually from 57.1 µM), inactives show at the top dose activity change, negative = inhibition | P10636 | recombinant tau filaments, thioflavin S fluorescence, 15 h; filaments grown with octadecylsulfate alongside compound | 71,000 tested, 2% active;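 note: % is set by controls: 0 for no effect and ±100 for the full control effect; actives lower thioflavin S fluorescence by blocking filaments or displacing dye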
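His-tagged recombinant human tau (exons 2, 3, 10; 1 uM final) fibrillized with 30 uM sodium octadecylsulfate, 15 h at 37 C, in pH 7.4 HEPES buffer with 10 uM thioflavine S and 5 mM DTT. Reduced ThS fluorescence (450/510 nm) marks activity.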
HEK293 cAMP cs = counter-screen for TSHR agonists: cAMP increase in parental HEK293; AID 938; parental HEK293 CNG cAMP sensor, membrane potential fluorescence; Potency, µM (series often up to 57.1 µM), for inactives: at the top dose activation, most hits filed as activators; 73,000 tested, 2.5% active; note: % of control where 0% means no effect; nearly all actives have a fitted effect of over 55% in size
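Counterscreen for endogenous-receptor signalling: CNG-channel HEK 293 cells report cAMP rise by membrane depolarization. After 60 min dye equilibration with 100 uM RO 20-1724, compounds incubated 30 min before bottom-read fluorescence at 590 nm.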
TSHR agonist = activates the human thyroid stimulating hormone receptor | HEK293-CNG-TSHR cells (CNG channel as cAMP sensor), membrane potential dye, cAMP | 73,000 tested, 0.48% active | AID 926 | P16473 | Potency, µM (series often up to 57.1 µM), without a hit: at the top dose activation, hits mostly activators; active = well fitted activation curve with a large enough effect in the main read-out, with a control signal flat, not every such curve was filed as active; inconclusive = small, poorly fitted or top-dose-only effect, or a change in a side signal; inactive = no such curve, though single readings can be large or run the other way; % of control where 0% means no effect;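 note: the control signal comes from parental cells without the receptor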
Target sequence (P16473 whole entry, looked up): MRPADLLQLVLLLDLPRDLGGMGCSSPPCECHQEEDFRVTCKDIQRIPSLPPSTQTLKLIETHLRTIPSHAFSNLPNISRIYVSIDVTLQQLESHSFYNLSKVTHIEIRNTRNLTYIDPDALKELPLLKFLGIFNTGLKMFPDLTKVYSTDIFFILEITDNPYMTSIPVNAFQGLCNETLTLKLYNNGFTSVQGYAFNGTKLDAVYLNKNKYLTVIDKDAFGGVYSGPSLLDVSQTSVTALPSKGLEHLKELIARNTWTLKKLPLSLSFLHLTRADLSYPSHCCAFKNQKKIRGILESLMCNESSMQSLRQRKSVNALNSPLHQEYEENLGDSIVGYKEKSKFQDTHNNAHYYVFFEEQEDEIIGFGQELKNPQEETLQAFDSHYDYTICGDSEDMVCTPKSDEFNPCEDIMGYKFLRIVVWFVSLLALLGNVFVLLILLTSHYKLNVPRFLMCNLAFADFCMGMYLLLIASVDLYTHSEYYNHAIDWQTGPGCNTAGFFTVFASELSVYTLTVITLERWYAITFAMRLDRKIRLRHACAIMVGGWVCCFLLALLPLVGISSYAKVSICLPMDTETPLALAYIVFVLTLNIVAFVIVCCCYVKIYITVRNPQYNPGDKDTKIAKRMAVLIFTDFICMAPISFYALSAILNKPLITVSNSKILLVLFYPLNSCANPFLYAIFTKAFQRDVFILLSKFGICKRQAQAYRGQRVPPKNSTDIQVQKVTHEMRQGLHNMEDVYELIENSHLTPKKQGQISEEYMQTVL
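HEK 293 cells stably expressing TSHR and a cAMP-gated CNG channel; parental CNG-only cells as counterscreen. Cells preloaded 60 min with membrane potential dye plus 100 uM RO 20-1724, then compound 30 min; fluorescence read at 590 nm.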
ERK AVP inh = vasopressin-driven ERK pathway inhibition. HEK293-V1b, vasopressin-stimulated pERK AlphaScreen. Potency, µM (highest dose often 57.5 µM), inactives show at the top dose activity, negative = inhibition, usual class: inhibitors. 72,000 tested, 0.99% active; note: % is set by controls: 0 for no effect and ±100 for the full control effect; nearly all actives have a fitted effect of over 55% in size
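V1b-HEK293 cells; cpd 30 min 37C; 25 nM vasopressin 5 min; lyse 10 min; AlphaScreen beads 5 hr RT. Normalized to DMSO basal and 25 nM vasopressin; AC50 by Hill fit.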
Bst PK mod = pyruvate kinase (B. stearothermophilus) modulation; purified pyruvate kinase, luminescence ATP production; ribose 5-phosphate activator present at AC10; Potency, µM; 51,000 tested, 1.2% active; AID 361; in the data active = potency below about 11 µM; inconclusive = mostly about 12 µM to 25 µM;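 the screen sought inhibitors and activators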;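 note: scaled between full activation by ribose 5 phosphate and full inhibition by luteolin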
Luciferase inh = firefly luciferase inhibition | 72,000 tested, 2.2% active | P08659 | Potency, µM (series often up to 57.1 µM), without a hit: at the highest dose activity change, negative = inhibition, usual class: inhibitors | AID 411 | purified firefly luciferase, luminescence, 8 min; note: % is set by controls: 0 for no effect and ±100 for the full control effect; nearly all actives have a fitted effect of over 40% in size
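Titration-based qHTS; buffer 50 mM imidazole pH 7.2, 50 mM KCl, 7 mM MgCl2, 10 uM ATP, 0.01% Tween 20, 0.05% BSA; luciferase/luciferin detector mix added after compound; 8 min, ambient; luminescence.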
* = called active by the depositor; [ ] = dose if it differs, or a comment. Unless noted, calls come from the whole dose curve; as a rule, active = well fitted curve in the direction sought with a large enough effect; inconclusive = small, poorly fitted or top-dose-only effect, or another doubt; inactive = no such curve, though single readings can be large; an effect the other way counts as inactive or inconclusive. Potency is the fitted concentration of half-maximal effect.

`CC(C)=CCC[C@](C)(O)C1CC=C(C)CC1` (stereo not given in full) gave ERK AVP inh 40%.
For Cc1nnc(C)c2c(C)n(-c3ccc(Br)cc3)c(C)c12 the results were Tau fil binding 1%, HEK293 cAMP cs 4µM*, TSHR agonist inconclusive, ERK AVP inh 5% and Luciferase inh 1%.
`COc1ccc(NC(=O)C2CCCCN2S(=O)(=O)c2ccc(F)cc2)c(OC)c1` (stereo not given) gave Tau fil binding -25%, HEK293 cAMP cs inconclusive, TSHR agonist inconclusive, ERK AVP inh 10%, Bst PK mod >57 and Luciferase inh -3%.
For COCCN1C(=O)c2ccc(C(=O)Nc3nccs3)cc2C1=O the results were Tau fil binding -10%, HEK293 cAMP cs 1%, TSHR agonist -9%, ERK AVP inh -26% and Luciferase inh -28%.
Screening COc1ccccc1CNC(=O)c1ccc(CNc2c(N3CCCC3)c(=O)c2=O)cc1 returned Tau fil binding 24%, HEK293 cAMP cs 1%, TSHR agonist -1%, ERK AVP inh 6% and Luciferase inh 1%.
Screening Cc1ccc(-c2nc3cnccn3c2Nc2ccc3c(c2)OCCO3)o1 returned Tau fil binding -8%, HEK293 cAMP cs -9%, TSHR agonist -24%, ERK AVP inh inconclusive, Bst PK mod >57 and Luciferase inh -25%.
Screening COC(=O)c1cccc(NC(=O)CSc2nnc(COc3ccccc3)n2C)c1 returned Tau fil binding -9%, HEK293 cAMP cs 12%, TSHR agonist 3%, ERK AVP inh -19%, Bst PK mod >57 and Luciferase inh 0%.
`CCCCOC(=O)c1cc(=O)[nH]c2ccccc12` gave Tau fil binding -30%, HEK293 cAMP cs inconclusive, TSHR agonist inconclusive, ERK AVP inh 12%, Bst PK mod inconclusive and Luciferase inh 1%.
For Cc1ccc(C2CCN(C(=O)Nc3ccccc3)C2)cc1 (stereo not given) the results were Tau fil binding 5%, HEK293 cAMP cs inconclusive, TSHR agonist inconclusive, ERK AVP inh 17% and Luciferase inh 25µM*.
CC1=C(C(=O)Nc2cc(-c3cccc(F)c3)[nH]n2)C2(CCCCC2)OC1=O was read as Tau fil binding 13µM*, HEK293 cAMP cs 4%, TSHR agonist -6%, ERK AVP inh -21% and Luciferase inh 0%.
For CC1(C)OC2C(CO)OC(n3cnc4c(=O)[nH]c(N)nc43)C2O1 (stereo not given) the results were ERK AVP inh -7%.
COc1ccc(CNc2ccnc(-c3cccc(C#N)c3)n2)c(OC)c1 was read as Tau fil binding 16%, HEK293 cAMP cs inconclusive, TSHR agonist inconclusive, ERK AVP inh -20% and Luciferase inh -2%[2.29 µM].
Cc1c2cc[n+](CCN3CCCCC3)cc2c(C)c2c1[nH]c1ccc(O)cc12 was read as Tau fil binding 4µM*, HEK293 cAMP cs 11%[11.4 µM], TSHR agonist -1%[11.4 µM], ERK AVP inh -2%[11.5 µM] and Luciferase inh 4%[11.4 µM].
`CC(C)c1cc(C(F)(F)F)n2nc(C(=O)Nc3ccc4c(c3)OCO4)cc2n1` gave Tau fil binding -5%, HEK293 cAMP cs 20%, TSHR agonist 24%, ERK AVP inh -3% and Luciferase inh 20µM*.
Screening Cc1ccccc1-c1nc(CN2CCC(C(=O)N3CCC(C(N)=O)CC3)CC2)c(C)o1 returned Tau fil binding 20%, HEK293 cAMP cs -8%[11.4 µM], TSHR agonist -2%, ERK AVP inh 4% and Luciferase inh 2%.
`COc1ccc(-c2cc(C(=O)N3CCN(c4ccccn4)CC3)c3ccccc3n2)cc1` gave Tau fil binding 30%, HEK293 cAMP cs 8%, ERK AVP inh 10µM*, Bst PK mod 2.2* and Luciferase inh 1.3µM*.
For CC(=O)c1cccc(NC(=O)c2cnn3ccccc23)c1 the results were Tau fil binding 4%, HEK293 cAMP cs 11%, TSHR agonist 4%, ERK AVP inh 1% and Luciferase inh 13µM*.
`OC[C@@H]1O[C@@H](n2cnc3c(NCCc4ccccc4)ncnc32)[C@@H](O)[C@H]1O` gave Tau fil binding -4%, HEK293 cAMP cs inconclusive, TSHR agonist inconclusive and Luciferase inh -4%.
For CCOC(=O)CN1CC23C=CC(O2)C(C(=O)Nc2cc(OC)ccc2OC)C3C1=O (stereo not given) the results were Tau fil binding 13µM*, HEK293 cAMP cs 8%, TSHR agonist 1%, ERK AVP inh -19% and Luciferase inh 3%.
`O=C(c1cccc(F)c1)N1CCC2(CCCN(c3ccccn3)C2)CC1` gave Tau fil binding 6%, HEK293 cAMP cs inconclusive, TSHR agonist inconclusive, ERK AVP inh -20% and Luciferase inh 1%[11.4 µM].
`CC(C)=CC(=O)Nc1ccccc1C(N)=O` gave Tau fil binding 8%, HEK293 cAMP cs 4%, TSHR agonist -8%, ERK AVP inh -7%, Bst PK mod >57 and Luciferase inh 1%.
For O=C(CSc1nnc(-c2ccccc2)o1)c1nnc(-c2ccccc2)o1 the results were Tau fil binding 4µM*, HEK293 cAMP cs 11%, TSHR agonist 9%, ERK AVP inh -29%, Bst PK mod >57 and Luciferase inh 0%.
`O=C(O)C1CCC(CNc2c(NC3CCCCC3)c(=O)c2=O)CC1` (stereo not given) gave Tau fil binding 15%, HEK293 cAMP cs 26%, TSHR agonist 38% and Luciferase inh 2%.
O=C(Nc1ccccc1)N(O)c1ccc(Cl)cc1 was read as Tau fil binding -17%, HEK293 cAMP cs -9%, TSHR agonist -19%, ERK AVP inh -8%, Bst PK mod inconclusive and Luciferase inh 13µM*.
For COc1ccc(-n2c(=O)c(-c3cc(F)cc(F)c3)nc3cnc(N4CCNCC4)nc32)cc1 the results were Tau fil binding 3.2µM*, HEK293 cAMP cs 11%[0.457 µM], TSHR agonist 5%, ERK AVP inh 9% and Luciferase inh -1%[11.4 µM].
Screening CCCn1c(SCc2ccc(Cl)cc2)nc2c1c(=O)[nH]c(=O)n2C returned Tau fil binding 52%, HEK293 cAMP cs inconclusive, TSHR agonist inconclusive, ERK AVP inh -22%, Bst PK mod >57 and Luciferase inh 3%.
c1ccc(CC2CCN(c3nc(N4CCOCC4)nc(N4CCOCC4)n3)CC2)cc1 was read as Tau fil binding -2%, HEK293 cAMP cs -1%, TSHR agonist 7.9µM*, ERK AVP inh -4%, Bst PK mod >57 and Luciferase inh -9%.
O=C(c1ccco1)N1CCN(C(=O)c2cc(-c3ccncc3)nc3ccc(Br)cc23)CC1 was read as Tau fil binding -19%, HEK293 cAMP cs -21%, TSHR agonist 8%, ERK AVP inh -30%, Bst PK mod 7.6* and Luciferase inh 2%.
For O=S(=O)(c1ccccc1)N1CCC2(CCCN(c3ncccn3)C2)CC1 the results were Tau fil binding 2%, HEK293 cAMP cs inconclusive, TSHR agonist inconclusive, ERK AVP inh inconclusive and Luciferase inh 0%[11.4 µM].
